Among the data in PubChem BioAssay AID1578 (Sanford-Burnham Center for Chemical Genomics, 2009) are inhibition values, retold here.

The campaign covered roughly 290,000 compounds. About 3,000 (1%) were called active. The sample as a whole holds a higher share of actives than the screen did. Unmarked numbers belong to inactive results. Cut-off read from the data, not from the text of the source: active = inhibition mostly above about 36% (no sharp cut-off); inactive = mostly below about 34%.

A short description of this assay: inhibition of NOD1-driven NF-kB reporter – cell-based, luminescence, uHTS, primary screen (AID 1578).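 Note: HEK-293T reporter cells stimulated with the NOD1 agonist gamma-tri-DAP.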 The settings on record: NOD1-driven NF-kB luciferase reporter cells, at 4 µM, stronger effect = higher value. Background: In a reporter assay the amount or activity of a reporter protein is the signal.
As a reminder, the inhibition is the relative decrease from the control value, in per cent. On to `COc1ccc(OC)c(NC(=O)NNC(=O)CCCOc2ccc(Cl)cc2C)c1`, for which the inhibition is -14%.

As to `Cc1ccc(-n2[nH]c(=O)c3cccnc32)cc1`, the inhibition is 4.2%.

For the molecule `Cc1ccc(C(NC(=O)N2CCCCC2)=C(Cl)Cl)cc1F`, the inhibition was 74% (active).

As to `COc1ccccc1-c1noc(CCCC(=O)N2CCOCC2)n1`, the inhibition is -3.7%.

`COCCn1c(SCC(=O)Nc2ccc(S(N)(=O)=O)cc2)nc2ccccc21`: the inhibition is -3.5%.

On to `O=[N+]([O-])c1cccc(-c2ccc(/C=N/Nc3nc(N4CCCCC4)nc(N4CCCCC4)n3)o2)c1`, for which the inhibition is 34.4% (active).

For `COc1cccc(CC(=O)N2CCC(CCC(=O)Nc3cccc(OC)c3)CC2)c1`, the inhibition was -3.8%.

Regarding `CC1CC(=S)Nc2ccccc2N1Cc1ccccc1` (stereo unspecified), the inhibition is -2.8%.

As for `COc1ccc(/C=N/NC(N)=S)cc1`, the inhibition was -8.2%.

For `O=C(CSc1nc2scc(-c3ccccc3)c2c(=O)[nH]1)N1CCCCC1`, the inhibition is -9.2%.

`Nc1ccc2nc(SCc3ccccc3F)sc2c1`: the inhibition was -8.7%.

Turning to `CCn1c(-c2ccccc2)c(C(=O)O)c2ccccc21`, the inhibition is -1.6%.

On to `CC1(C)CC2CC(C)(CN2c2ncnc3ccc(Br)cc23)C1` (stereo unspecified), for which the inhibition was 39.1%.

As for `CCCC(=O)NCCc1nc2ccccc2n1CCC`, the inhibition was -14.2%.

Regarding `CN(C)Cc1c(O)ccc2c(-c3ccccc3)cc(=O)oc12`, the inhibition was -22%.

On to `CC(=O)c1c(O)c2ccccc2n(C(C)C)c1=O`, for which the inhibition is 12%.

With `O=C(c1cc2cc(Cl)ccc2o1)N1CCCC1`, the inhibition was -13%.

For `N#Cc1sc(NCc2ccccc2)nc1Cl`, the inhibition was -19.1%.

With `CCC(C)(C)NC(=O)C(c1ccc(OC)cc1)N(Cc1ccc(OC)cc1)C(=O)CCC(=O)Nc1cc(C)on1` (stereo unspecified), the inhibition was -11.8%.

In the case of `CC1C/C(=N\NC(N)=S)c2cc(Cl)ccc2S1` (stereo unspecified), the inhibition was 3.3%.

For the molecule `CCc1ccc(CN2CCC(C(=O)Nc3ccc(Oc4ccccc4)nc3)CC2)o1`, the inhibition was 32.5%.

As to `Cc1ccc(OCC(=O)NNc2c3ccccc3nc3ccccc23)cc1`, the inhibition was 52.5%.

For the molecule `CCCCCCCCCCCC(=O)NC(C(=O)OCC)C(O)c1cccc([N+](=O)[O-])c1` (stereo unspecified), the inhibition was 34.1%.

For `CCOC(=O)c1c(NC(=O)CSc2nnc(C)c(=O)[nH]2)sc(C)c1-c1ccc(C)cc1`, the inhibition is 43.1% (active).

Turning to `CCN1CCSc2ccc(C(=O)Nc3ccc(NC(C)=O)cc3)cc21`, the inhibition was 4%.

As to `COc1ccc2nc(C)cc(Sc3nc4ccccc4s3)c2c1`, the inhibition was 47.7% (active).

For the molecule `COc1ccc(CNC(=O)CN(Cc2ccc(F)cc2)C(=O)c2csnn2)cc1`, the inhibition is -24.5%.

As to `CC1CN(Cc2ccccc2)c2ccccc2NC1=S` (stereo unspecified), the inhibition is 108% (active).

In the case of `CC(=O)N1[C@H](C)C=C[C@]1(Cc1ccccc1)C(=O)NCc1cc(F)cc(C(F)(F)F)c1`, the inhibition is 5.4%.

With `Cc1cccc2c(=O)c(C(=O)NCCc3ccccc3)c[nH]c12`, the inhibition was -28.3%.

In the case of `CC(C)/C=C/CN1CCN(CCCc2ccccc2)C(CCO)C1` (stereo unspecified), the inhibition is 45.1%.

With `O=C(C1COc2ccccc2O1)N1CCc2ccccc21` (stereo unspecified), the inhibition is -44.3%.

For `Cc1ccc(S(=O)(=O)c2cc3c(=O)n4ccccc4nc3n(C)c2=N)cc1C`, the inhibition was -7.1%.

Turning to `CN(CC(=O)Nc1c(Cl)cccc1Cl)C(=O)CCCN1C(=O)c2ccccc2C1=O`, the inhibition was 15.6%.

Consider `O=C(NCCCN1CCOCC1)c1cccc(S(=O)(=O)Nc2cc(Cl)ccc2Cl)c1`, for which the inhibition was -34.3%.

Turning to `O=c1c2ccccc2cnn1-c1ccc(Cl)cc1`, the inhibition was -102%.

As for `CCc1ccc(C2c3[nH]c4ccccc4c3CCN2C(=O)c2cc(C)nn2C)cc1` (stereo unspecified), the inhibition is -25.9%.

For the molecule `Cc1cc(C)nc(Nc2cccc(Cl)c2)n1`, the inhibition is -14.1%.

As to `CC1CN(c2nc3c(c(=O)n(C)c(=O)n3C)n2Cc2c(F)cccc2Cl)CC(C)O1` (stereo unspecified), the inhibition is -14.7%.

Consider `COc1cc(OC)c(OC)cc1/C=C/c1cc(C(F)(F)F)[nH]c(=O)n1`, for which the inhibition is -1%.

With `CN(CC(=O)Nc1ccccc1Cl)C1CCCCC1`, the inhibition is -46.1%.

On to `N#CC(C(=O)c1ccccc1Cl)=C1SCCCS1`, for which the inhibition is -2.6%.

Consider `CCN(CC)S(=O)(=O)c1ccc(OC)c(NC(=O)CSc2cc(C)ccc2C)c1`, for which the inhibition was -19.1%.

As for `CCOC(=O)c1cnn(-c2ccccc2)c1-n1cccc1C(=O)C(=O)N(C)C`, the inhibition was -12.4%.

On to `Cc1ccc(S(=O)(=O)N[C@@H](Cc2ccccc2)C(=O)CCl)cc1`, for which the inhibition is 87.7% (active).

Take `O=C(CSc1ccc(-c2ccccn2)nn1)NCc1ccc(F)cc1`: the inhibition is -16.2%.

As to `COCCCNC(=O)CNC(=O)c1cn(-c2ccccc2OC)c(=O)c2ccccc12`, the inhibition was -30.6%.

For `COc1cc(S(=O)(=O)n2nc(C)cc2C)ccc1Cl`, the inhibition is -30.9%.

Consider `O=C(N/N=C/c1ccc(Cl)cc1)c1sccc1OCc1ccc(F)cc1`, for which the inhibition was -25.8%.

For the molecule `O=C(/C=C/c1ccccc1)Nc1sc2c(c1C(=O)O)CCC2`, the inhibition was -2.6%.

Turning to `CC(=C/c1ccc(C(C)C)cc1)/C=N/NC(=O)CSc1ccccn1`, the inhibition is -42.7%.

As to `O=C(O)c1ccccc1C(=O)Nc1ccc(Br)c(C(F)(F)F)c1`, the inhibition was -11.4%.

For `Cc1cc(Cl)ccc1NC(=S)N1CCN(Cc2ccc3c(c2)OCO3)CC1`, the inhibition was 79.9% (active).

Turning to `CC1Cc2ccccc2N1CC(=O)Nc1ccc(S(=O)(=O)N(C)C)cc1` (stereo unspecified), the inhibition is -7.7%.

Consider `CN(CCOC(=O)c1ccco1)Cc1ccccc1`, for which the inhibition is 3.9%.

For the molecule `COc1ccc2c(c1)c1nc3n(c(=O)c1n2CC(=O)Nc1ccccc1)CCS3`, the inhibition was -17.5%.

Regarding `CN(C)N(C)C(=O)C(O)(c1ccccc1)c1ccccc1`, the inhibition was -18.6%.

As to `COc1ccc(C2C(C#N)=C(N)Oc3c2c(C)nn3-c2ccccc2)cc1Cn1nc(C)c([N+](=O)[O-])c1C` (stereo unspecified), the inhibition is 85% (active).

With `CCn1ncc(Br)c1C(=O)Nc1sc2c(c1C(N)=O)CCC2`, the inhibition is 77.1% (active).

For `CCOc1ccc(OCc2cccc(C(=O)N3CCCC3)c2)cc1`, the inhibition is -38%.

`O=C(O)CSc1c2c(nc3cc(C(=O)NCCN4CCOCC4)ccc13)CCC2`: the inhibition was 91.8% (active).
